From PubChem
CYP2C9 act – human CYP2C9 activators, primary screen, biochemical, luminescence. Cytochrome P450 2C9 (Homo sapiens), P11712. recombinant CYP2C9, luciferin-H conversion; hits give high values; factor 1 = untreated enzyme, 0 = blocked. activation factor at 5 µM. hit rate 1.4% among 96,000;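 active = activation factor of 2 or more for CYP2C9 at a 5 µM dose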;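 note: 0 = sulfaphenazole-blocked wells and 1 = vehicle-only wells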
CYP2C19 inhib – blockers of cytochrome P450 2C19 activity – biochemical, luminescence, ADME assay, primary screen; P33261; CYP2C19 Supersomes, luciferin-H EGE luminescence, 30 min; inhibition, % at 5 µM; hit rate 21% among 96,000; AID 778, 2007;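 active = CYP2C19 inhibition above a set limit at 5 µM in the primary screen, cut at about 50% in these data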;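 note: plate controls were negative control wells for no effect and 2.5 mM tranylcypromine positive control for full effect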
Target sequence (P33261 whole entry, looked up): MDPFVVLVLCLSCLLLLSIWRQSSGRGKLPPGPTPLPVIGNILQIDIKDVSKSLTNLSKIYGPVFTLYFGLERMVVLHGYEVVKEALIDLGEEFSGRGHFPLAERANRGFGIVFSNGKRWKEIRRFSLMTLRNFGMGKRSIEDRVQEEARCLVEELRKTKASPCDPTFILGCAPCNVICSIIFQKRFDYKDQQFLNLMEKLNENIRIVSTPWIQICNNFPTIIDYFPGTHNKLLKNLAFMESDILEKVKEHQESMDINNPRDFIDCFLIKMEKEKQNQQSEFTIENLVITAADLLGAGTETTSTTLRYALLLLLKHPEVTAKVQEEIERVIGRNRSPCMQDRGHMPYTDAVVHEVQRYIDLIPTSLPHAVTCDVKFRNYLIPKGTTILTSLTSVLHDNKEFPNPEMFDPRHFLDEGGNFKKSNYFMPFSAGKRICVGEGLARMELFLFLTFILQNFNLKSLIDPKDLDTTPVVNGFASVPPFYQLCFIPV
PLAP activator – PLAP enzyme activators, biochemical, luminescence, HTS | Alkaline phosphatase, placental type (Homo sapiens), P05187 | hit rate 1.2% among 96,000 | AID 696, 2007 | purified PLAP enzyme, luminescent substrate read-out; hits give high values | activation fold at 20 µM; in the data active = activation fold above about 2
CYP2C9 inh – blockers of cytochrome P450 2C9 activity – biochemical, luminescence, ADME assay, primary screen; hit rate 20% among 96,000; inhibition, % at 5 µM; CYP2C9 Supersomes, luciferin-H conversion;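 active = blocking of liver enzyme CYP2C9 beyond about 50% at 5 µM, limit read from the data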
CYP2C19 activ – human CYP2C19 activators, primary screen, biochemical, luminescence. 96,000 tested, under 10 active. activation factor at 5 µM. Cytochrome P450 2C19 (Homo sapiens), P33261. recombinant CYP2C19, luciferin-H EGE luminescence; hits give high values; 0 = fully inhibited enzyme, 1 = untreated enzyme. AID 1025, 2008;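 active = activation factor of at least 2 at 5 µM in the primary screen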;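 note: 0 = wells with 2.5 mM tranylcypromine and 1 = vehicle-only wells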
* = called active by the depositor. Sampled rows, rich in hits. Any-hit rate of the full collection: about 31%.

SMILES	CYP2C9 act	CYP2C19 inhib	PLAP activator	CYP2C9 inh	CYP2C19 activ
Cc1ccccc1Nc1nc(-c2sc(NC(=O)c3ccc([N+](=O)[O-])cc3)nc2C)cs1	0.6	52*	1.2	44	0.5
CC1CCCCC1NC(=O)C(Cc1ccccc1)NS(=O)(=O)c1cccs1 (centres undefined)	0.3	84*	1.1	73*	0.2
CCCN(CCC)S(=O)(=O)c1cccc(C(=O)Nc2ccc3c(c2)OCO3)c1	0.4	43	0.8	63*	0.6
COc1cccc(C2NC(CCSC)(C(=O)O)C3C(=O)N(C(C)C)C(=O)C23)c1O (centres undefined)	1	-15	1.1	-2	1.1
CCOc1ccc2nc(NC(=O)C(CCSC)NS(=O)(=O)c3cccs3)sc2c1 (centres undefined)	0.7	44	2.4*	30	0.6
CCOc1ccccc1-c1nc(-c2ccc(NC(=O)Cc3ccccc3OC)cc2)no1	2*	52*	1.4	-104	0.5
N#Cc1cc(-c2ccccc2)nnc1Sc1ccccc1	0.9	-13	0.9	8	1.1
COc1ccc(N(CC(O)CN2C(=O)NC(C)(C)C2=O)S(=O)(=O)c2ccc(C)cc2)cc1 (centres undefined)	0.3	61*	1.5	66*	0.4
COC(=O)c1nn(-c2ccccc2)nc1-c1nn(-c2ccccc2)nc1C(=O)OC	0.1	61*	1.4	86*	0.4
COCCNC(=O)C1CCC(Cn2c(=S)[nH]c3ccccc3c2=O)CC1 (centres undefined)	0.4	53*	0.9	61*	0.5
COc1ccccc1NC(=O)N1CCN(c2cc(-c3ccccc3)nc3ncnn23)CC1	0.8	33	1.3	20	0.7
CN(C)CCCNc1cc(Cl)c(S(=O)(=O)N2CCCCC2)cc1C(=O)O	1	2	1.5	-3	1
N#Cc1c(-c2ccccc2)nc(N2CCCCCC2)[nH]c1=O	0.8	11	1.2	17	0.9
COC(=O)CSc1ccc(C#N)c(SCC(=O)OC)c1	1	12	1.2	3	0.9
COc1ccc(NS(=O)(=O)c2ccc(Oc3ncccn3)cc2)cc1	0.3	81*	0.9	69*	0.2
Cc1oc(-c2ccc(Cl)cc2)nc1CS(=O)CC(=O)NCc1cccs1 (centres undefined)	0.6	11	1.5	40	0.9
COc1ccc(NC(=O)N(Cc2cc3cc(OC)ccc3[nH]c2=O)CC2CCCO2)cc1 (centres undefined)	0.8	-4	1.6	23	1
Cc1ccc(C)c(Cn2c(=O)n(-c3ccc(CC(=O)NCc4ccco4)cc3)c(=O)c3sccc32)c1	0.8	-7	1.4	23	1.1
O=C(Nc1ccccc1N1CCOCC1)c1ccc2ccccc2n1	0.6	39	1	39	0.6
CCn1c(CCC(=O)Nc2nc3c(s2)CCCC3)nc2cc(S(=O)(=O)N(C)C)ccc21	0.1	75*	1.4	91*	0.2
CCOC(=O)CC(=O)CSc1nc(N)c(C#N)c(-c2ccc(Cl)cc2)c1C#N	0.4	84*	1.6	62*	0.2
CCOC(=O)N1CCN(/C=C(\C#N)c2nc3ccccc3s2)CC1	0.3	80*	1.2	71*	0.2
O=C1c2ccccc2C(=O)N1Cc1nc2ccccc2c(=O)n1CCCn1ccnc1	0.1	88*	0.9	92*	0.1
Cc1cc(C)c(NC(=O)C2CC(=O)N(c3ccc4c(c3)OCCO4)C2)c(C)c1 (centres undefined)	0.8	16	1	20	0.8
COc1cccc(C2(O)CCN(C(=O)c3cccs3)CC2)c1	0.7	46	1	25	0.5
SMILES	CYP2C9 act	CYP2C19 inhib	PLAP activator	CYP2C9 inh	CYP2C19 activ
COc1ccc(-c2nc(C#N)c(NCCCN(C)C)o2)cc1OC	1	-2	1.6	-1	1
CCCC(C)NS(=O)(=O)c1ccc(OC)c(C)c1 (centres undefined)	1.8	81*	0.8	-84	0.2
CCCCCOc1ccc(OC(=O)c2ccncc2)cc1	0.6	39	1.1	38	0.6
NC(=O)C1CCN(C(=O)CSc2ccccn2)CC1	1.2	-5	0.9	-16	1
O=C(NCCCO)c1nnc(Cc2c(F)cccc2Cl)o1	0.9	-18	0.8	5	1.2
COc1ccc(S(=O)(=O)N(C)CC(=O)Nc2c(F)cccc2F)cc1	1.8	80*	0.9	-84	0.2
Cc1nc(-c2ccc(NS(C)(=O)=O)cc2)cs1	1	-11	1	3	1.1
CCCn1nnnc1SCC(=O)NCc1ccc2c(c1)OCO2	0.5	66*	0.9	53*	0.3
CCCCCC(=O)NC(=S)Nc1ccccc1C(=O)OC	0.9	28	0.9	12	0.7
O=C(CNC(=O)c1ccc(Cl)cc1Cl)OCC(=O)c1ccc2c(c1)OCCO2	1.8	31	0.8	-75	0.7
c1ccc(-c2nnc3ccc(N4CCC5(CC4)OCCO5)nn23)cc1	0.5	10	1.5	48	0.9
Cc1ccc(S(=O)(=O)N(C)CC(=O)Nc2ccncc2)cc1	0.4	100*	0.7	63*	0
Cc1ccc(S(=O)(=O)Nc2nc(C)c(NC(=O)OCCCl)s2)cc1	0.1	4	1.5	89*	1
Cc1cc(C)cc(NC2=CC(=O)CC(c3ccco3)C2)c1 (centres undefined)	1.2	-1	0.9	-22	1
N#Cc1cnn(-c2ncnc3sc(-c4ccccc4)cc23)c1N	0.7	2	1	34	1
CC(C)(C)c1ccc(OCC(=O)Nc2ccc(-c3nc4cccnc4o3)cc2)cc1	0.6	28	2*	40	0.7
Cc1ccc(S(=O)(=O)N2CCCC2C(=O)Nn2cnnc2)cc1 (centres undefined)	0.9	30	1	9	0.7
CC(OC(=O)CCc1nc2ccccc2[nH]c1=O)C(=O)c1ccccc1 (centres undefined)	0.3	96*	1	67*	0
COc1ccc(-n2c(Cc3cccn3C)nnc2SCC(=O)Nc2cccc(F)c2)cc1	0.5	51*	1.6	50*	0.5
CCn1nnc(C(=O)O)c1C(=O)O	1.2	-24	1	-21	1.2
O=C(/C=C/c1ccccc1)NC(=S)NNC(=O)c1cccnc1	0.5	1	1.7	51*	1
CC(CC(=O)O)CC(=O)Nc1ccc(S(N)(=O)=O)cc1 (centres undefined)	1.1	-16	0.9	-14	1.2
O=C(Cn1ncc2c1-c1ccccc1OC2)Nc1ccc(S(=O)(=O)N2CCCCC2)cc1	0.3	17	1.5	68*	0.8
COc1cccc(CNc2nc3ccccc3n2CCN2CCCCC2)c1	0.5	50	1.7	52*	0.5
